Source: the supplement of paper PMC8728848
Many of the other results were omitted from the sample, so the strongest signals are more common in it than they were.

Assays:
Test in all cases: glycan array binding signal (z-score within array); higher = stronger binding
Details in all cases: glycan notation: IUPAC condensed, linker removed
[1] = molecular target: Gal(b1-4)GlcNAc(b1-3)[GlcNAc(b1-6)]Gal(b1-4)GlcNAc
In short: (§1)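 From the Consortium for Functional Glycomics database, 3228 arrays were curated, keeping only those whose protein sequence was available. Binding is given as a within-array Z-score averaged across arrays sharing a protein sequence and across linkers. Negative Z-scores can be read as non-binding.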

Gal(b1-4)GlcNAc6P = molecular target: Gal(b1-4)GlcNAc6P
In short: as §1

Gal3S(b1-4)Glc = molecular target: Gal3S(b1-4)Glc
In short: as §1

Gal3S(b1-4)Glc6S = molecular target: Gal3S(b1-4)Glc6S
In short: as §1

[2] = molecular target: Gal3S(b1-4)[Fuc(a1-3)]GlcNAc6S
In short: as §1

Gal3S6S(b1-4)GlcNAc = molecular target: Gal3S6S(b1-4)GlcNAc
In short: as §1

Gal4S6S(b1-4)GlcNAc = molecular target: Gal4S6S(b1-4)GlcNAc
In short: as §1

Gal6S(b1-4)Glc = molecular target: Gal6S(b1-4)Glc
In short: as §1

[3] = molecular target: GalNAc(a1-3)GalNAc(b1-3)Gal(a1-4)Gal(b1-4)Glc
In short: as §1

[4] = molecular target: GalNAc(a1-3)GalNAc(b1-3)Gal(a1-4)Gal(b1-4)GlcNAc
In short: as §1

GalNAc(b1-4)Gal(b1-4)Glc = molecular target: GalNAc(b1-4)Gal(b1-4)Glc
In short: as §1

GalNAc3S(b1-4)GlcNAc = molecular target: GalNAc3S(b1-4)GlcNAc
In short: as §1

[5] = molecular target: Glc(a1-6)Glc(a1-6)Glc(a1-6)Glc
In short: as §1

[6] = molecular target: GlcNAc(b1-3)Gal(b1-4)GlcNAc(b1-3)Gal(b1-4)GlcNAc(b1-3)Gal(b1-4)GlcNAc(b1-3)Gal(b1-4)GlcNAc(b1-2)Man(a1-3)[GlcNAc(b1-3)Gal(b1-4)GlcNAc(b1-3)Gal(b1-4)GlcNAc(b1-3)Gal(b1-4)GlcNAc(b1-3)Gal(b1-4)GlcNAc(b1-2)Man(a1-6)]Man(b1-4)GlcNAc(b1-4)[Fuc(a1-6)]GlcNAc
In short: as §1

[7] = molecular target: GlcNAc(b1-4)[GlcNAc(b1-6)]GalNAc
In short: as §1

[8] = molecular target: Man(a1-3)[Man(a1-6)]Man(a1-6)[Man(a1-2)Man(a1-3)]Man(b1-4)GlcNAc(b1-4)GlcNAc
In short: as §1

[9] = molecular target: Man(a1-3)[Man(a1-6)]Man(a1-6)[Man(a1-3)]Man
In short: as §1

Man(a1-6)Man = molecular target: Man(a1-6)Man
In short: as §1

[10] = molecular target: Neu5Ac(a2-3)Gal(b1-3)[Fuc(a1-4)]GlcNAc(b1-3)Gal(b1-4)[Fuc(a1-3)]GlcNAc
In short: as §1

[11] = molecular target: Neu5Ac(a2-3)Gal(b1-3)[Neu5Ac(a2-6)]GalNAc
In short: as §1

[12] = molecular target: Neu5Ac(a2-3)Gal(b1-4)GlcNAc(b1-2)Man
In short: as §1

[13] = molecular target: Neu5Ac(a2-3)Gal(b1-4)GlcNAc(b1-2)Man(a1-3)[GlcNAc(b1-4)][Neu5Ac(a2-3)Gal(b1-4)GlcNAc(b1-2)Man(a1-6)]Man(b1-4)GlcNAc(b1-4)GlcNAc
In short: as §1

[14] = molecular target: Neu5Ac(a2-3)[GalNAc(b1-4)]Gal(b1-4)GlcNAc
In short: as §1

[15] = molecular target: Neu5Ac(a2-6)Gal(b1-4)GlcNAc(b1-2)Man(a1-3)[Gal(b1-4)GlcNAc(b1-2)Man(a1-6)]Man(b1-4)GlcNAc(b1-4)GlcNAc
In short: as §1

[16] = molecular target: Neu5Ac(a2-6)Gal(b1-4)GlcNAc(b1-2)Man(a1-3)[GlcNAc(b1-4)][Neu5Ac(a2-6)Gal(b1-4)GlcNAc(b1-2)Man(a1-6)]Man(b1-4)GlcNAc(b1-4)GlcNAc
In short: as §1

[17] = molecular target: Neu5Ac(a2-6)Gal(b1-4)GlcNAc(b1-2)[Neu5Ac(a2-6)Gal(b1-4)GlcNAc(b1-4)]Man(a1-3)[GlcNAc(b1-4)][Neu5Ac(a2-6)Gal(b1-4)GlcNAc(b1-2)[Neu5Ac(a2-6)Gal(b1-4)GlcNAc(b1-6)]Man(a1-6)]Man(b1-4)GlcNAc(b1-4)GlcNAc
In short: as §1

[18] = molecular target: Neu5Ac(a2-6)Gal(b1-4)GlcNAc(b1-3)Gal(b1-4)GlcNAc(b1-2)Man(a1-3)[Neu5Ac(a2-6)Gal(b1-4)GlcNAc(b1-3)Gal(b1-4)GlcNAc(b1-2)Man(a1-6)]GalNAc
In short: as §1

[19] = molecular target: Neu5Ac(a2-6)GalNAc(b1-4)GlcNAc6S
In short: as §1

Neu5Ac(a2-8)Neu5Ac = molecular target: Neu5Ac(a2-8)Neu5Ac
In short: as §1

[20] = molecular target: Neu5Ac(a2-8)Neu5Ac(a2-8)Neu5Ac(a2-8)Neu5Ac(a2-3)[GalNAc(b1-4)]Gal(b1-4)Glc
In short: as §1

B1: Clone646PsrP (Streptococcus pneumoniae) (protein)
chain: MDHHHHHHHHASENLYFQGAPAINASLNIAKSETKVYTGEGVDSVYRVPIYYKLKVTNDGSKLTFTYTVTYVNPKTNDLGNISSMRPGYSIYNSGTSTQTMLTLGSDLGKPSGVKNYITDKNGRQVLSYNTSTMTTQGSGYTWGNGAQMNGFFAKKGYGLTSSWTVPITGTDTSFTFTPYAARTDRIGINYFNGGGKVVESSTTSQSLSQSKSLSVSAS
- glycan array binding signal (z-score) [1]: -0.238
- glycan array binding signal (z-score) (Gal(b1-4)GlcNAc6P): 2.57
- glycan array binding signal (z-score) (Gal3S(b1-4)Glc): 1.81
- glycan array binding signal (z-score) (Gal3S(b1-4)Glc6S): 1.63
- glycan array binding signal (z-score) [2]: 3.08
- glycan array binding signal (z-score) (Gal3S6S(b1-4)GlcNAc): 2.75
- glycan array binding signal (z-score) (Gal4S6S(b1-4)GlcNAc): 0.386
- glycan array binding signal (z-score) (Gal6S(b1-4)Glc): -0.221
- glycan array binding signal (z-score) [3]: -0.265
- glycan array binding signal (z-score) [4]: -0.546
- glycan array binding signal (z-score) (GalNAc(b1-4)Gal(b1-4)Glc): 2.93
- glycan array binding signal (z-score) (GalNAc3S(b1-4)GlcNAc): 2.09
- glycan array binding signal (z-score) [5]: 3.01
- glycan array binding signal (z-score) [6]: -0.863
- glycan array binding signal (z-score) [7]: -0.205
- glycan array binding signal (z-score) [8]: 1.06
- glycan array binding signal (z-score) [9]: 3.32
- glycan array binding signal (z-score) (Man(a1-6)Man): 4.74
- glycan array binding signal (z-score) [10]: -0.482
- glycan array binding signal (z-score) [11]: -0.254
- glycan array binding signal (z-score) [12]: 2.89
- glycan array binding signal (z-score) [13]: -0.995
- glycan array binding signal (z-score) [14]: -0.733
- glycan array binding signal (z-score) [15]: -0.713
- glycan array binding signal (z-score) [16]: -0.966
- glycan array binding signal (z-score) [17]: -0.332
- glycan array binding signal (z-score) [18]: -0.421
- glycan array binding signal (z-score) [19]: -0.113
- glycan array binding signal (z-score) (Neu5Ac(a2-8)Neu5Ac): 0.174
- glycan array binding signal (z-score) [20]: -0.64
